Data taken from the supplement of paper PMC8728848.
The sample as a whole holds a higher share of the strongest signals than the screen did.

Columns and labels:
Assay in all cases: glycan array binding signal (z-score within array); higher = stronger binding
Details in all cases: glycan notation: IUPAC condensed, linker removed
[1] = biological target: Fuc(a1-2)Gal(b1-3)GalNAc
Method in brief: (§1)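 Arrays were curated from the Consortium for Functional Glycomics database, 3228 in total, and kept only where the protein sequence was available. Binding is expressed as a within-array Z-score. This score was averaged across arrays of the same protein sequence at different concentrations or buffers and across linkers, and negative values can be read as non-binding.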

[2] = biological target: Fuc(a1-2)Gal(b1-3)GalNAc(a1-3)[Fuc(a1-2)]Gal(b1-4)Glc
Method in brief: as §1

[3] = biological target: Fuc(a1-2)Gal(b1-3)GalNAc(b1-4)[Neu5Ac(a2-3)]Gal(b1-4)Glc
Method in brief: as §1

[4] = biological target: Fuc(a1-2)Gal(b1-3)[Fuc(a1-4)]GlcNAc
Method in brief: as §1

[5] = biological target: Fuc(a1-2)Gal(b1-3)[Fuc(a1-4)]GlcNAc(b1-3)[Gal(b1-4)GlcNAc(b1-6)]Gal(b1-4)Glc
Method in brief: as §1

[6] = biological target: Fuc(a1-2)Gal(b1-4)[Fuc(a1-3)]GlcNAc(b1-2)Man(a1-3)[Fuc(a1-2)Gal(b1-4)[Fuc(a1-3)]GlcNAc(b1-2)Man(a1-6)]Man(b1-4)GlcNAc(b1-4)GlcNAc
Method in brief: as §1

[7] = biological target: Fuc(a1-2)Gal(b1-4)[Fuc(a1-3)]GlcNAc(b1-3)Gal(b1-4)[Fuc(a1-3)]GlcNAc(b1-3)Gal(b1-4)[Fuc(a1-3)]GlcNAc
Method in brief: as §1

[8] = biological target: Fuc(a1-2)[GalNAc(a1-3)]Gal(b1-4)GlcNAc
Method in brief: as §1

[9] = biological target: Fuc(a1-3)[Gal(b1-4)]GlcNAc(b1-3)GalNAc
Method in brief: as §1

[10] = biological target: Gal(a1-3)Gal(b1-3)[Fuc(a1-4)]GlcNAc(b1-2)Man(a1-3)[Gal(a1-3)Gal(b1-3)[Fuc(a1-4)]GlcNAc(b1-2)Man(a1-6)]Man(b1-4)GlcNAc(b1-4)GlcNAc
Method in brief: as §1

[11] = biological target: Gal(a1-3)Gal(b1-4)Glc
Method in brief: as §1

[12] = biological target: Gal(a1-3)Gal(b1-4)GlcNAc(b1-3)GalNAc
Method in brief: as §1

[13] = biological target: Gal(a1-3)[Gal(a1-4)]Gal(b1-4)GlcNAc
Method in brief: as §1

[14] = biological target: Gal(a1-4)Gal(b1-4)GlcNAc
Method in brief: as §1

[15] = biological target: Gal(a1-4)GlcNAc
Method in brief: as §1

[16] = biological target: Gal(b1-3)GalNAc(a1-3)[Fuc(a1-2)]Gal(b1-4)Glc
Method in brief: as §1

[17] = biological target: Gal(b1-3)GlcNAc
Method in brief: as §1

[18] = biological target: Gal(b1-3)GlcNAc(b1-3)Gal(b1-4)GlcNAc
Method in brief: as §1

[19] = biological target: Gal(b1-4)GlcNAc(b1-2)Man(a1-3)[Gal(b1-4)GlcNAc(b1-2)Man(a1-6)]Man(b1-4)GlcNAc(b1-4)GlcNAc
Method in brief: as §1

[20] = biological target: Gal(b1-4)GlcNAc(b1-2)Man(a1-6)[GlcNAc(b1-2)Man(a1-3)]Man(b1-4)GlcNAc(b1-4)GlcNAc
Method in brief: as §1

[21] = biological target: Gal3S(b1-4)Glc6S
Method in brief: as §1

[22] = biological target: GalNAc(a1-3)Gal
Method in brief: as §1

[23] = biological target: GalNAc(b1-3)GalNAc
Method in brief: as §1

[24] = biological target: GalNAc(b1-4)GlcNAc
Method in brief: as §1

[25] = biological target: GlcNAc(a1-4)Gal(b1-3)GlcNAc
Method in brief: as §1

[26] = biological target: GlcNAc(b1-2)Gal(b1-3)GalNAc
Method in brief: as §1

[27] = biological target: GlcNAc(b1-2)Man(a1-3)[GlcNAc(b1-2)Man(a1-6)]Man(b1-4)GlcNAc(b1-4)GlcNAc
Method in brief: as §1

[28] = biological target: Kdn(a2-3)Gal(b1-3)GlcNAc
Method in brief: as §1

[29] = biological target: Kdn(a2-3)Gal(b1-4)[Fuc(a1-3)]GlcNAc
Method in brief: as §1

[30] = biological target: Kdn(a2-6)Gal(b1-4)GlcNAc
Method in brief: as §1

[31] = biological target: Man(a1-2)Man(a1-2)Man(a1-6)[Man(a1-3)]Man
Method in brief: as §1

[32] = biological target: Man(a1-2)Man(a1-3)Man
Method in brief: as §1

[33] = biological target: Man(a1-3)[Man(a1-6)]Man
Method in brief: as §1

[34] = biological target: Man(a1-3)[Man(a1-6)]Man(a1-6)[Man(a1-3)]Man
Method in brief: as §1

[35] = biological target: Neu5Ac(a2-3)Gal(b1-4)[Fuc(a1-3)]GlcNAc(b1-3)GalNAc
Method in brief: as §1

[36] = biological target: Neu5Ac(a2-6)Gal
Method in brief: as §1

[37] = biological target: Neu5Ac(a2-6)Gal(b1-4)GlcNAc(b1-3)GalNAc
Method in brief: as §1

[38] = biological target: Neu5Ac(a2-6)GalNAc
Method in brief: as §1

[39] = biological target: Neu5Ac(a2-6)GlcNAc(b1-4)GlcNAc
Method in brief: as §1

[40] = biological target: Neu5Ac(a2-8)Neu5Ac
Method in brief: as §1

[41] = biological target: Neu5Ac(a2-8)Neu5Ac(a2-3)[GalNAc(b1-4)]Gal(b1-4)Glc
Method in brief: as §1

B1: AcfC (Vibrio cholerae), Q57410 (protein)
chain: MKSKNRFLLISLLSFSTSVFADVNLYGPGGPHVPLIKVAESFEKSQSKRVNITFGPQATWNDKAKKNADILFGASEHSALAIAEGHSERFSKFNIHPVFMREAIILVKKGNPKNIKGMADLLKPGIGIVVNDGAGVSNTSGTAVWEDSVGRMKNVEKLQAFRSNIHVFAPNSGSARKAFVDGEDIDAWITWVDWAIANPTIGDMVRMEDEYRIYRDFNVVLAKNPSSEAIDFFDYLTKSKDAEAIFQHYGWFK
glycan array binding signal (z-score) [1]: 0.244
glycan array binding signal (z-score) [2]: -1.2
glycan array binding signal (z-score) [3]: -0.09
glycan array binding signal (z-score) [4]: 3.03
glycan array binding signal (z-score) [5]: 1.12
glycan array binding signal (z-score) [6]: 3.03
glycan array binding signal (z-score) [7]: 2.22
glycan array binding signal (z-score) [8]: -0.063
glycan array binding signal (z-score) [9]: 1.43
glycan array binding signal (z-score) [10]: 4.58
glycan array binding signal (z-score) [11]: -0.864
glycan array binding signal (z-score) [12]: -0.809
glycan array binding signal (z-score) [13]: -0.149
glycan array binding signal (z-score) [14]: 0.091
glycan array binding signal (z-score) [15]: 0.322
glycan array binding signal (z-score) [16]: 0.135
glycan array binding signal (z-score) [17]: 0.247
glycan array binding signal (z-score) [18]: -0.979
glycan array binding signal (z-score) [19]: 3
glycan array binding signal (z-score) [20]: 0.212
glycan array binding signal (z-score) [21]: 0.515
glycan array binding signal (z-score) [22]: 0.334
glycan array binding signal (z-score) [23]: 0.05
glycan array binding signal (z-score) [24]: 0.088
glycan array binding signal (z-score) [25]: 0.098
glycan array binding signal (z-score) [26]: -0.601
glycan array binding signal (z-score) [27]: 0.375
glycan array binding signal (z-score) [28]: 0.128
glycan array binding signal (z-score) [29]: -0.465
glycan array binding signal (z-score) [30]: -0.748
glycan array binding signal (z-score) [31]: -0.753
glycan array binding signal (z-score) [32]: -0.096
glycan array binding signal (z-score) [33]: -0.136
glycan array binding signal (z-score) [34]: 0.134
glycan array binding signal (z-score) [35]: 6.97
glycan array binding signal (z-score) [36]: 2.2
glycan array binding signal (z-score) [37]: -0.94
glycan array binding signal (z-score) [38]: -1.62
glycan array binding signal (z-score) [39]: -0.781
glycan array binding signal (z-score) [40]: 0.214
glycan array binding signal (z-score) [41]: -0.835
